# Reference: the supplement of paper PMC11001985
# Unmarked numbers belong to inactive results.
# Compound: C#CCNC(=O)CCSSCCC(=O)NCCc1ccc(C=O)c(C=O)c1
# Test: lysine labeling ratio R10:1 (500 µM / 50 µM probe), SILAC-ABPP in living cells; higher = lower intrinsic lysine reactivity toward the probe, active = 2 or less
# Details: HeLa; probe concentrations 500 vs 50 µM
# Summary of the method: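 With forward and reverse label swaps, light and heavy SILAC HeLa cells, alive and in PBS at room temperature, were exposed to either 500 µM or 50 µM of an alkyne-tagged lysine probe bearing a disulfide link. After mixing, lysates were clicked to biotin-azide, cut with trypsin, pulled down on neutravidin, freed with DTT, alkylated and analysed on a TIMS-TOF Pro by LC-MS/MS. The per-lysine value R is the median over forward and reverse replicates of the filtered median high-probe/low-probe MS1 peptide ratio. It is capped at 20.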
# Chain of UniProt P53621 (P53621 whole entry): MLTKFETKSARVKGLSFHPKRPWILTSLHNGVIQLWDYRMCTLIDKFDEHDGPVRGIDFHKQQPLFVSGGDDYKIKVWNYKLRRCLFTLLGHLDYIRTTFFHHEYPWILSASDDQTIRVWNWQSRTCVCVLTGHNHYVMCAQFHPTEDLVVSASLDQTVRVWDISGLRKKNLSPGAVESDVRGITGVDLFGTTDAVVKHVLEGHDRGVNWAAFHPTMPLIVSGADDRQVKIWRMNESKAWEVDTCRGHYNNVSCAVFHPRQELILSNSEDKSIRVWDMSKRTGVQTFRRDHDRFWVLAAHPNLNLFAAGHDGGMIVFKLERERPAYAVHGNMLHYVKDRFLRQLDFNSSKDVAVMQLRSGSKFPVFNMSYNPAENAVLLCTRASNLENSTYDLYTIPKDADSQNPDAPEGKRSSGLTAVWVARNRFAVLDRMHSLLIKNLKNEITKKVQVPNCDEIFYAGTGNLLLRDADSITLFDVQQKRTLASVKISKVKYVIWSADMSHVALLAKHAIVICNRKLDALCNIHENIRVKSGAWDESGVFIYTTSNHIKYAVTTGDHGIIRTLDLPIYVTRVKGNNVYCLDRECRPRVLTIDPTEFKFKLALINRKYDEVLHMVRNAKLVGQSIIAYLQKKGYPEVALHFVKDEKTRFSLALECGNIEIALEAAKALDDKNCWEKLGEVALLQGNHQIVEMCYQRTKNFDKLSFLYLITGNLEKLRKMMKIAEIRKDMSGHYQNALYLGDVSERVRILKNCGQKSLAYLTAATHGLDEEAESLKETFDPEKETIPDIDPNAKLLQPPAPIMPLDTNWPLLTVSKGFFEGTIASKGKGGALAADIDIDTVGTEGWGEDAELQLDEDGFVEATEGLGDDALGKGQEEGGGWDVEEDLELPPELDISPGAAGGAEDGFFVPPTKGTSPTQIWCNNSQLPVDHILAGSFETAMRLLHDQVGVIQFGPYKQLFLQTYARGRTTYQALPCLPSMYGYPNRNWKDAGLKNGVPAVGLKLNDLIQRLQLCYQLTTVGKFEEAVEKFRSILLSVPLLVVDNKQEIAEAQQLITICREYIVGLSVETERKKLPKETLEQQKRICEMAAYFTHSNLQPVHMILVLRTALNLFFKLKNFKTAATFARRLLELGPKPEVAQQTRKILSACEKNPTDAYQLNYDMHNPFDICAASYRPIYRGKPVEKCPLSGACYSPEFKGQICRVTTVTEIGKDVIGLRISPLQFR
# Chain of UniProt P21333 (P21333 whole entry): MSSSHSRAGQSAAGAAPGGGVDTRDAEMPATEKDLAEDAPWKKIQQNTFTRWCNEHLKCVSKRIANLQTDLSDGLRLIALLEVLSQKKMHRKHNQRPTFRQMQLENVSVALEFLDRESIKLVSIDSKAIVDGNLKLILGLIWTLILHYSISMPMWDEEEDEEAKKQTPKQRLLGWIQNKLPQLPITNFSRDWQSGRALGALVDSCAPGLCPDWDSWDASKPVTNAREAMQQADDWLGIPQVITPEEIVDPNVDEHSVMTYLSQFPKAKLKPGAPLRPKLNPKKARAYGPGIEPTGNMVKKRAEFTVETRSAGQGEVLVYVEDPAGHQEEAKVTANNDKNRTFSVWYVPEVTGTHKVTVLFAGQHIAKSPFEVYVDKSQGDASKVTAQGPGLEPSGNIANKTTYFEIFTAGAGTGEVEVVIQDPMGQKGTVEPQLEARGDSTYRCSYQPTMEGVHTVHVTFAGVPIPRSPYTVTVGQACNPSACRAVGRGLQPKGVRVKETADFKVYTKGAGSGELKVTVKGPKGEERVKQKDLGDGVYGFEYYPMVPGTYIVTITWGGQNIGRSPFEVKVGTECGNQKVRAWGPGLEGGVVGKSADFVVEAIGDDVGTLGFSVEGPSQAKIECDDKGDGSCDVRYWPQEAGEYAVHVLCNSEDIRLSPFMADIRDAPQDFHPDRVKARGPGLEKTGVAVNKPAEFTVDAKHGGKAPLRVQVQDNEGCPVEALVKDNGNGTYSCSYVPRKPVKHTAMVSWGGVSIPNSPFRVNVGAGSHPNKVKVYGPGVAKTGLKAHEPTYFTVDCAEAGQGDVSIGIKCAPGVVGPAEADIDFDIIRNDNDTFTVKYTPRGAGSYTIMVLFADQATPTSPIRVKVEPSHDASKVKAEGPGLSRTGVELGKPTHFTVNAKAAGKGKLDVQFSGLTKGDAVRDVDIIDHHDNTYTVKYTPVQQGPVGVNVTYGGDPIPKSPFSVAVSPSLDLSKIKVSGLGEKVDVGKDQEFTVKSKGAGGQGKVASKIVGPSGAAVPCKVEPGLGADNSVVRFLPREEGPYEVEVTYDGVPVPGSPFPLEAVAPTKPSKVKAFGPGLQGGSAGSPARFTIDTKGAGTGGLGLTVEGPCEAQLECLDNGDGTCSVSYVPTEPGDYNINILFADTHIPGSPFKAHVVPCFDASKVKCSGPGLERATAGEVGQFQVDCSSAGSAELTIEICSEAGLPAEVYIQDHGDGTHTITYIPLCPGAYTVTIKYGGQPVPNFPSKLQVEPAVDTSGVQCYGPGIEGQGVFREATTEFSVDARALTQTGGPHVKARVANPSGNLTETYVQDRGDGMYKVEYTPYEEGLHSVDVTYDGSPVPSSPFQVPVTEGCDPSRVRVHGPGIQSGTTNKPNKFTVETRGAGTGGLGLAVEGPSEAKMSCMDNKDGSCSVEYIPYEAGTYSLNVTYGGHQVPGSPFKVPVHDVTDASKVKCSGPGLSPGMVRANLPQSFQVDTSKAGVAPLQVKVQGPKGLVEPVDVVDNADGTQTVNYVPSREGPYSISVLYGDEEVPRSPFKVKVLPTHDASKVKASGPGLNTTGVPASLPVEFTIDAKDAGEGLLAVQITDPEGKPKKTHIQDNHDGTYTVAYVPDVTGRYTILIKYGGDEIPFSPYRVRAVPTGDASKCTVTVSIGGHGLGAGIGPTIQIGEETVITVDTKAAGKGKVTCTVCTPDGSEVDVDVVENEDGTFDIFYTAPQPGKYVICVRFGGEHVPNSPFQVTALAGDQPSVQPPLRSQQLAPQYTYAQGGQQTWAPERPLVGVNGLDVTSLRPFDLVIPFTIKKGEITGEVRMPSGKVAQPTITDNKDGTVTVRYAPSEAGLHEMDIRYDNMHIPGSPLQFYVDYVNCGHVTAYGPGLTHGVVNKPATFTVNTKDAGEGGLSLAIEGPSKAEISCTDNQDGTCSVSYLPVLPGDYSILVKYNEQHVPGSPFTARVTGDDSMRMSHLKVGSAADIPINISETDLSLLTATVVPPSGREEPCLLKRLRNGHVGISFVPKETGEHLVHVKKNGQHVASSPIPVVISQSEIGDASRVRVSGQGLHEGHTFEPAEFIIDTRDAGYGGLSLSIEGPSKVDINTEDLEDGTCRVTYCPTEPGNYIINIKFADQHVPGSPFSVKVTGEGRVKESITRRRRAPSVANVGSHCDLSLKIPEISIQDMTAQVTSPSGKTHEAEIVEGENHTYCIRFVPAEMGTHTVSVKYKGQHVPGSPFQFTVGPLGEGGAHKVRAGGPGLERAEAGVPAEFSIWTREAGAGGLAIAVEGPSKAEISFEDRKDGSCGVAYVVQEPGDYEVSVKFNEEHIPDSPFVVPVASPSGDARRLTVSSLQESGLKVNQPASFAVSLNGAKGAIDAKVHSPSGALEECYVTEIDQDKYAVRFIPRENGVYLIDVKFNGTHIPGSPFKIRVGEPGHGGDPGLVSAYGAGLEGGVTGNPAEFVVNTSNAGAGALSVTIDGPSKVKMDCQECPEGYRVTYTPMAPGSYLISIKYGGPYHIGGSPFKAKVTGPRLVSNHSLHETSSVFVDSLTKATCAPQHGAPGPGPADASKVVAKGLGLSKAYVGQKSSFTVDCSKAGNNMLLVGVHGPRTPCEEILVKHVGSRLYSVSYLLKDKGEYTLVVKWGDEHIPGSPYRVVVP
# Chain of UniProt P30101 (P30101 whole entry): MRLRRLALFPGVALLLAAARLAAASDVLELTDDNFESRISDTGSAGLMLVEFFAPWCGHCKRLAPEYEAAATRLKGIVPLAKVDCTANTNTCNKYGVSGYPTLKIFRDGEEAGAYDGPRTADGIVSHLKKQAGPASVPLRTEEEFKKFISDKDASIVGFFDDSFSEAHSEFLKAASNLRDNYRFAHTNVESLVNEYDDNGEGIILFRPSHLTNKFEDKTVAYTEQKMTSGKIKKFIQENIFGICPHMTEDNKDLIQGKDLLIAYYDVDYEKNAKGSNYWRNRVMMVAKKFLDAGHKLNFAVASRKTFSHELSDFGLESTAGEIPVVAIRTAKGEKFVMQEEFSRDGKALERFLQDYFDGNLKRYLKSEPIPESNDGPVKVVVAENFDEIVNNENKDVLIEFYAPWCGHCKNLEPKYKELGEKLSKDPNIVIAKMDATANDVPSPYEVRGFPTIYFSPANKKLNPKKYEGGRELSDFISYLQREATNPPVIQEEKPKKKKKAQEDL
# Chain of UniProt P62937 (P62937 whole entry, looked up): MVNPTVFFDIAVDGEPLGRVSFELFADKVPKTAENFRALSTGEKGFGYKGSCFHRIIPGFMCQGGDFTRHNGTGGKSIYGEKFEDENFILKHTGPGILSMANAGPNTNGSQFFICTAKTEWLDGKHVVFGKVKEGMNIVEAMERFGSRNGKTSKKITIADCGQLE
# Chain of UniProt P07686 (P07686 whole entry): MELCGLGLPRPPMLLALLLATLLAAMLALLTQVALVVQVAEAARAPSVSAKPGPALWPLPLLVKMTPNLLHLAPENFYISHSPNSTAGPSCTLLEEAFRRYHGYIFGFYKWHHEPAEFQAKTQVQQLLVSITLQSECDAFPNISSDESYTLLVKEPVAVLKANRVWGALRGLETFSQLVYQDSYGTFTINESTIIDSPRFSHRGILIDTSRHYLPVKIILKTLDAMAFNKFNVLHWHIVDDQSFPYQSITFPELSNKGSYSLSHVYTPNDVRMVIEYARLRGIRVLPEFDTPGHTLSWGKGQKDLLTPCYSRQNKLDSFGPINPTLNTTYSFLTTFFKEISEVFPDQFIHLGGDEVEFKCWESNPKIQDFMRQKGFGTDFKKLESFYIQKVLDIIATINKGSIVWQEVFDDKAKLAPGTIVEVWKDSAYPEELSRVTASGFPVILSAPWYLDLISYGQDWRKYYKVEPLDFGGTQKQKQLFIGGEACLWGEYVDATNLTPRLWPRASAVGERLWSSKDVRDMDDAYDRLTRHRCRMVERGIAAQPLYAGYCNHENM
row,Target,lysine labeling ratio R10:1
1,KRT18 (lysine site: K426) (UniProt P05783),9.55
2,LPL (lysine site: K265) (UniProt P06858),1.86 (active)
3,SPTAN1 (lysine site: K1432) (UniProt Q13813),0.77 (active)
4,PPIA (lysine site: K31) (UniProt P62937),3.16
5,MYH9 (lysine site: K1648) (UniProt P35579),1.22 (active)
6,UniProt P60866 (lysine site: K75),1.91 (active)
7,FAT1 (lysine site: K894) (UniProt Q14517),2.53
8,ITGA2 (lysine site: K1046) (UniProt P17301),6.48
9,ITGA1 (lysine site: K546) (UniProt P56199),0.96 (active)
10,UniProt Q15149 (lysine site: K2037),1.95 (active)
11,GPI (lysine site: K454) (UniProt P06744),2.77
12,APOO (lysine site: K51) (UniProt Q9BUR5),0.799 (active)
13,EHD2 (lysine site: K491) (UniProt Q9NZN4),1.25 (active)
14,NCL (lysine site: K545) (UniProt P19338),3.2
15,ITGB1 (lysine site: K91) (UniProt P05556),1.53 (active)
16,MSN (lysine site: K316) (UniProt P26038),1.47 (active)
17,CSPG4 (lysine site: K831) (UniProt Q6UVK1),5.17
18,HNRNPM (lysine site: K239) (UniProt P52272),1.67 (active)
19,APP (lysine site: K521) (UniProt P05067),5.65
20,STOML2 (lysine site: K254) (UniProt Q9UJZ1),5.22

row,Target,lysine labeling ratio R10:1
1,UniProt Q9UHN6 (lysine site: K1278),1.31 (active)
2,UniProt P63000 (lysine site: K153),2.29
3,FLNA (lysine site: K520) (UniProt P21333),2.73
4,ROBO1 (lysine site: K304) (UniProt Q9Y6N7),3.14
5,DYNC1H1 (lysine site: K3621) (UniProt Q14204),3.03
6,LAMC1 (lysine site: K1191) (UniProt P11047),2.51
7,THRAP3 (lysine site: K346) (UniProt Q9Y2W1),2.43
8,RPL5 (lysine site: K242) (UniProt P46777),5.69
9,CNP (lysine site: K197) (UniProt P09543),2.88
10,UniProt P26639 (lysine site: K243),3.1
11,PDIA3 (lysine site: K433) (UniProt P30101),2.21
12,COPA (lysine site: K1134) (UniProt P53621),2.48
13,HEXB (lysine site: K517) (UniProt P07686),2.41
14,RPL22 (lysine site: K107) (UniProt P35268),2.29
15,UniProt O95980 (lysine site: K230),1.91 (active)
16,SAFB2 (lysine site: K829) (UniProt Q14151),1.92 (active)
17,UniProt P62854 (lysine site: K113),7.15
18,UniProt P35908 (lysine site: K580),5.72
19,SLC25A5 (lysine site: K23) (UniProt P05141),3.58
20,UniProt Q8WXI7 (lysine site: K14239),4.55
